From PubChem BioAssay AID602371 (National Center for Advancing Translational Sciences (NCATS), 2012)
Results filed as inconclusive are left out. Active and inactive are the calls of the source. Calls follow the shape of the dose curve; as a rule, active = well fitted inhibition curve with a large enough effect; inconclusive = small, poorly fitted or top-dose-only effect; inactive = flat fitted curve, though single readings scatter.

Assay: qHTS Assay for Inhibitors of Bacillus subtilis Sfp phosphopantetheinyl transferase (PPTase): SAR in B subtilis 168
Conditions: Bacillus subtilis 168 growth inhibition
Text: The covalent attachment of a phosphopantetheinyl (4'-PP) arm to a variety of synthases and other proteins is a key posttranslational protein modification. The 4'-PP is installed on the proteins post-translationally from coenzyme A (CoA) on a conserved serine residue by action of phosphopantetheinyl transferase (PPTase) enzymes. Phosphopantetheinylation is essential for synthase activity, and removal of the PPTase gene precludes natural product synthesis in microorganisms, or in the case of fatty acid biosynthesis, renders the organism unviable. PPTase enzymes belong to a distinct structural superfamily. Within bacteria, these enzymes are grouped into two classes based upon primary structure, the AcpS-Type and Sfp-Type PPTases.
Sfp-type PPTases, corresponding to an activator of surfactin production in Bacillus subtilis, are responsible for modifying type I polyketide and nonribosomal peptide synthases of prokaryotes. Sfp-type PPTases are responsible for the activation of a variety of pathogen-associated virulence factors. Among these compounds are toxins such as mycolactone from Mycobacterium ulcerans, siderophores such as vibriobactin from Vibrio cholerae or mycobactin from Mycobacterium tuberculosis, as well as the mycolic acids which form the waxy cell wall of Mycobacteria. The biosyntheses of these natural products are considered attractive targets for drug design.
In search of small molecule Sfp-PPTase inhibitors, a fluorescence quenching assay was developed for detection of Bacillus subtilis Sfp-PPTase enzymatic activity in a miniaturized high-throughput format. The consensus ybbr acceptor peptide […] was N-terminally labeled with Black Hole Quencher-2 (BHQ-2) and used in combination with rhodamine-labeled coenzyme A as a co-substrate.
Phosphopantetheinyl transfer is a process essential to cellular viability and maintenance. Cell-permeable and stable compounds acting as PPTase inhibitors are anticipated to be antimicrobial agents in organisms with complimenting genotypes. […] This experiment evaluated a series of test compounds for antimicrobial activity with B. subtilis 168 (genotype: acpS+ and sfp-), a strain that contains a frameshift mutation in the sfp locus and thus requires a functional AcpS gene product for viability. [Mootz HD, 2001] This strain is expected to be sensitized to cell-permeable AcpS inhibitors, and insensitive to Sfp inhibitors.
NIH Chemical Genomics Center [NCGC]
NIH Molecular Libraries Probe Centers Network [MLPCN]
Assay Submitter (PI): Michale Burkart, University of California, San Diego
Bacillus subtilis 168 is maintained on lysogeny broth (LB) solidified by the addition of 1.5% w/v agar. Single colonies were used to LB medium (2 mL) and shaken overnight at 30 deg C. In the morning, this culture (100 uL) was used to seed a fresh LB medium (10 mL) and was shaken at 30 degC until the culture OD600 reached 0.5. This culture was diluted 1:100 in fresh LB medium to provide the inoculum below.
Bacterial susceptibility.
LB medium (2 uL) is dispensed into wells of a sterile white 1536-well plate. Test compounds (23 nL) prepared as serial dilutions in DMSO are added to the plate by pintool transfer. Innoculum (2 uL) is added, the plates are covered with a vented Kalypsys assay lid and incubated at 30 deg C. After 5 h, Bac-Titer Glo (4 uL; Promega Corp, Madison, WI) is added to the plates. They are incubated 10 minutes at room temperature and then the luminescence detected in a ViewLux multimodal plate reader.

Potency, active:
Cc1ccnc(NC(=S)N2CCN(c3cccc(N(C)C)c3)CC2)c1 46.9 µM
Cc1cc(C)nc(NC(=S)N2CCN(c3ccc(Cl)c(Cl)c3)CC2)c1 37.3 µM
Cc1ccnc(NC(=S)N2CC3CN(c4cccc(C(F)(F)F)c4)CC3C2)c1 (centres undefined) 8.35 µM
COc1ccnc(NC(=S)N2CCN(c3ccc(Cl)cc3Cl)CC2)c1 16.7 µM
Cc1ccnc(NC(=S)N2CCCN(c3cccc(C(F)(F)F)c3)CC2)c1 11.8 µM
Cc1cc(C)nc(NC(=S)N2CCN(c3cc(Br)cc(C(F)(F)F)c3)CC2)c1 16.7 µM
Cc1ccnc(NC(=S)N2CCN(c3cccc(C(F)(F)F)c3)CC2)c1 14.8 µM
Cc1cc(C)nc(NC(=S)N2CCN(c3ccc(Cl)cc3Cl)CC2)c1 33.2 µM
Cc1cc(C)nc(NC(=S)N2CCN(c3ccc([N+](=O)[O-])cc3Cl)CC2)c1 14.8 µM
Cc1ccnc(NC(=S)N2CCN(c3cc(C(F)(F)F)cc(C(F)(F)F)c3)CC2)c1 14.8 µM
COc1ccnc(NC(=S)N2CCN(c3ncc(C(F)(F)F)cc3Cl)CC2)c1 18.7 µM
Cc1ccnc(NC(=S)Nc2cccc(C(F)(F)F)c2)c1 18.7 µM
S=C(Nc1cc(Cl)ccn1)N1CCN(c2cccc(Cl)c2Cl)CC1 16.7 µM
CSC(Cc1ccc(Cl)cc1)C(=O)Nc1ccc(Cl)cc1C(=O)O (centres undefined) 23.5 µM
COc1ccnc(NC(=S)N2CCN(c3cccc(Cl)c3Cl)CC2)c1 13.2 µM
Cc1cc(C)nc(NC(=S)N2CC3CN(c4ccc(Cl)cc4C(F)(F)F)CC3C2)c1 (centres undefined) 11.8 µM
FC(F)(F)c1cccc(N2CCN(C(=S)Nc3cc(C(F)(F)F)ccn3)CC2)c1 16.7 µM
FC(F)(F)c1cc(N2CCN(C(=S)Nc3cc(Cl)ccn3)CC2)cc(C(F)(F)F)c1 6.63 µM
Cc1ccnc(NC(=S)N2CC3CN(c4ncc(C(F)(F)F)cc4Cl)CC3C2)c1 (centres undefined) 16.7 µM
